This is a sample that favours compounds with a hit; in the whole collection about 3.6% have one here.
Sm TGR block = S. mansoni TGR enzyme inhibition. Q962Y6. purified TGR, DTNB reduction, TNB absorbance 405 nm. Potency, µM (highest dose often 114 µM), most hits filed as inhibitors. 360,000 compounds, 3% hits; also: nearly all actives have a fitted effect of over 60% in size
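TGR 20 nM + NADPH 100 uM (dispensed conc.), cpd preinc 15 min RT; start with NADPH (500 uM addition) then DTNB (15 mM addition). Kinetic TNB absorbance, 405 nm filter. Four-parameter Hill fit across titration.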
Giardia FBPA inh-1 = blocks Giardia fructose-bisphosphate aldolase activity; A8B2U2; purified Giardia FBPA; Potency, µM (top dose mostly 59.6 µM), usual class: inhibitors; 290,000 compounds, 0.71% hits; also: nearly all actives have a fitted effect of over 55% in size
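Giardia FBPA (40 nM reagent) was preincubated 10 min at RT with compound (up to 57.5 uM final), then substrate plus GAPDH/TPI/NAD/arsenate coupling system with diaphorase/resazurin was added; resorufin fluorescence (525/598 nm) was read after 20 min.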
AmpC inh no detg = blocks E. coli AmpC beta-lactamase in detergent-free assay; AID 485341; AmpC nitrocefin hydrolysis, absorbance 480 nm, 0.0001% Triton; P00811; Potency, µM (top dose mostly 57.1 µM), usual class: inhibitors; 330,000 compounds, 0.52% hits; also: nearly all actives have a fitted effect of over 20% in size
Target sequence (P00811 whole entry, looked up): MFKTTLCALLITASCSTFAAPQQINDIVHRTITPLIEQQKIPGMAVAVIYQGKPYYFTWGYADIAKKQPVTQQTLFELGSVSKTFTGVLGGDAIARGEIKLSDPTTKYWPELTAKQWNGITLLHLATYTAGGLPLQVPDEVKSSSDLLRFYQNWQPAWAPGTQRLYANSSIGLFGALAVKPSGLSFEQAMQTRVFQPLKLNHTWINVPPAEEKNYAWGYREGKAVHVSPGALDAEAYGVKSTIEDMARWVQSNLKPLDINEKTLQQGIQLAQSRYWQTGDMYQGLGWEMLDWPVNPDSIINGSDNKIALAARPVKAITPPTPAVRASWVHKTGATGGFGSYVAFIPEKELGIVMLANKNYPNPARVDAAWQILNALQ
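AmpC (5.3 nM in the dispensed reagent) in 20 mM phosphate pH 7.0 with 0.01% (detergent screen) or 0.0001% Triton X-100 was preincubated with compounds for 15 min at room temperature. Nitrocefin was then added from an 800 uM solution, and hydrolysis was followed at 480 nm.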
AmpC inh detg = blocks E. coli AmpC beta-lactamase in detergent assay | AmpC hydrolysis of nitrocefin, absorbance 480 nm, 0.01% Triton | 370,000 compounds, 0.041% hits | Potency, µM (doses to about 114 µM), hits mostly inhibitors | AID 485294 | P00811; also: nearly all actives have a fitted effect of over 25% in size
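20 mM phosphate pH 7.0 + 0.01% (detergent screen) or 0.0001% Triton X-100; 5.3 nM AmpC reagent; cpd preinc 15 min RT; nitrocefin (800 uM stock) to start; A480 q20 s × 4 min; Activity was normalised to no-enzyme and no-compound control wells.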
Giardia growth = blocks growth of Giardia lamblia trophozoites | shares compounds with Giardia FBPA inh-1 | Giardia lamblia trophozoite growth inhibition | Potency, µM (doses to about 57.5 µM), most hits filed as inhibitors | 1,500 compounds, 5% hits | AID 2785;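 also: trophozoites exposed to compound for 48 h at 37 °C; nearly all actives have a fitted effect of over 70% in size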
Mammal cell tox = toxic to mammalian cells in Giardia aldolase counter-screen. shares compounds with Giardia FBPA inh-1. mammalian cell viability counter-screen, qHTS. Potency, µM (titrated, usually from 57.5 µM), hits mostly inhibitors. 1,500 compounds, 4% hits. AID 2786;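 also: Chinese hamster ovary cells used as mammalian cytotoxicity surrogate; viability measured as cellular ATP by luminescence; compound exposure lasted 48 h before reading; nearly all actives have a fitted effect of over 60% in size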
Giardia FBPA inh-2 = confirmation of Giardia fructose-bisphosphate aldolase inhibitors; purified Giardia aldolase enzyme activity, qHTS; Potency, µM (series often up to 57.5 µM), usual class: inhibitors; shares compounds with Giardia FBPA inh-1; 1,500 compounds, 5% hits; AID 2787; also: nearly all actives have a fitted effect of over 45% in size
Rabbit aldolase = blocks rabbit muscle aldolase in Giardia aldolase selectivity test; Potency, µM (highest dose often 57.5 µM), actives largely listed as inhibitors; Rabbit muscle FBPA enzyme inhibition, selectivity counter-screen; AID 2794; shares compounds with Giardia FBPA inh-1; 1,500 compounds, 4% hits; also: nearly all actives have a fitted effect of over 60% in size
GAPDH counter = counter-screen for Giardia aldolase inhibitors: GAPDH coupling enzyme; shares compounds with Giardia FBPA inh-1; GAPDH coupling enzyme counterscreen, biochemical, qHTS; Potency, µM (top dose mostly 57.5 µM), actives largely listed as inhibitors; 1,500 compounds, 6% hits; AID 2795; also: nearly all actives have a fitted effect of over 55% in size
Hits are given with their value; 0 = inactive; ? = inconclusive; - = no result shown; [ ] = dose if it differs, or a comment. Calls follow the shape of the dose curve; as a rule, active = well fitted curve in the direction sought with a large enough effect; inconclusive = small, poorly fitted or top-dose-only effect, or another doubt; inactive = no such curve, though single readings can be large; an effect the other way counts as inactive or inconclusive.

SMILES	Sm TGR block	Giardia FBPA inh-1	AmpC inh no detg	AmpC inh detg	Giardia growth	Mammal cell tox	Giardia FBPA inh-2	Rabbit aldolase	GAPDH counter
COc1cc(Br)c(CN2CCCN(C)CC2)cc1OC	0	12.6µM	0	?	0	0	0	0	0
CC(C)CC(=O)N1CCN(Cc2ccc(C(F)(F)F)cc2)CC1	0	32µM	0	0	0	0	0	0	0
COC(=O)c1cccc(Cn2c(Cl)c(/C=N/NC(=O)c3ccccc3Cl)sc2=O)c1	?	0	0	0	-	-	-	-	-
CN1CCc2c1nc1ccccc1c2NC(=O)CN1CCCC1	0	17.8µM	0	0	0[10.4 µM]	0	0	0	0
O=C(CC(=O)NC1CCCCC1)N/N=C/c1ccccc1[N+](=O)[O-]	0	0	0	0	-	-	-	-	-
Cc1nnc(SCC2=C(C(=O)O)N3C(=O)C(NC(=O)Cn4ncc(Cl)c4C)C3SC2)s1 (stereo unspecified)	3.2µM	20µM	0	0	0	0	0	0	0
O=[N+]([O-])c1cc(C(F)(F)F)cc([N+](=O)[O-])c1Sc1n[nH]c(C(F)(F)F)n1	0	18µM	0	0	?	0	0	0	0
O=C(NCCS(=O)(=O)N1CCN(c2ccccc2F)CC1)c1ccccc1C(F)(F)F	?	-	-	0	-	-	-	-	-
Cc1cc(=O)c2c(O)c(O)ccc2o1	0	10µM	0	0	0	0	?	?	?
O=C(c1ccco1)N1CCN(C(c2ccccc2Cl)c2nnnn2Cc2ccco2)CC1 (stereo unspecified)	?	0	0	0	-	-	-	-	-
Cc1ccc(C(=S)N2CCN(Cc3ccccc3)CC2)s1	0	18µM	0	0	0	0	?	?	?
Cc1nc(NC(=O)CN2CCN(c3ccccc3F)CC2)sc1C(=O)N(C)C	0	3.2µM	0	0	0[10.4 µM]	0	0	0	0
CCOc1ccc(OCCOCCN2CCCC2)cc1	0	28µM	0	0	?	0	0	0	0
COc1ccc(N2C(=O)/C(=C/c3cccs3)NC2=S)cc1	0	0	0	0	-	-	-	-	-
CCc1nnc(N/N=C/c2cccs2)n1N	0	5µM	0	0	?	?	12.6µM	12.6µM	12.6µM
O=C(NCc1ccc(F)cc1)c1cc2cccc3c2n1CCS3	0	-	-	0	-	-	-	-	-
O=C(O)C(O)c1ccccc1 (stereo unspecified)	0	0	0	?	-	-	-	-	-
Cc1cc(SCNC(=O)c2ccccc2)ncn1	14µM	14µM	0	0	?	0	0	0	0
COc1cc(OC)c(NC2=CC(=O)C(=O)c3ccccc32)cc1Cl	?	?	0	0	22µM	21µM	12µM	13µM	15µM
Cc1noc(/C=C/c2ccco2)c1S(=O)(=O)N1CCC(C(=O)Nc2ccc(F)c(Cl)c2)CC1	0	-	-	0	-	-	-	-	-
CC1CC(CC(=O)Nc2nc(-c3ccccc3)cs2)C(=O)O1 (stereo unspecified)	0	0	0	?	-	-	-	-	-
CC1CC(C)CN(C(=O)COC(=O)/C=C/c2ccco2)C1 (stereo unspecified)	-	-	0	-	-	-	-	-	-
O=C(CCS(=O)(=O)c1ccccc1)Nc1nc2ccc(F)cc2s1	?	-	0	0	-	-	-	-	-
Cc1cnn(C(=S)NCc2ccco2)c1	?	16µM	0	0	0[10.4 µM]	0	0	0	0
COc1ccc(OC)c(-c2cnc(OC(C)(C)C)nc2OC(C)(C)C)c1	0	0	0	0	-	-	-	-	-
SMILES	Sm TGR block	Giardia FBPA inh-1	AmpC inh no detg	AmpC inh detg	Giardia growth	Mammal cell tox	Giardia FBPA inh-2	Rabbit aldolase	GAPDH counter
Oc1ccc(C(=S)N2CCN(Cc3ccccc3)CC2)cc1	0	18µM	0	0	0	0	0	0	0
CN(C)c1ccc(C(=S)N2CCN(Cc3ccccc3)CC2)cc1	0	6.3µM	0	0	0	0	0	?	?
CN(C)/C=C\C(=C/C(=O)C(F)(F)F)Nc1ccccc1Oc1ccccc1	0	0	0	0	-	-	-	-	-
NNC(=S)NCc1ccco1	0	18µM	0	0	0[10.4 µM]	0	0	0	0
Nc1cccc(C2=Nc3cccc4cccc(c34)N2)c1	0	0	0	0	-	-	-	-	-
Cc1cccc(NC(=S)N2CCN(Cc3ccccc3)CC2)c1C	0	0	0	0	-	-	-	-	-
COc1ccc(CN2CCN(C3CCOCC3)CC2CCO)c(C)c1C (stereo unspecified)	0	0	0	0	-	-	-	-	-
